The nature of assay [1]: qHTS RealTime-Glo MT Cell Viability Assay in HEK293 cells - 0 hour (AID 1224880). Also: top concentration of the series differs between compounds; nearly all actives have a fitted effect of over 45% in size. A digest of the protocol:
(§1)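 Kinetic, non-lysing viability readout. Seed HEK293 (600/well) with reagent, incubate 5 h at 37 C/5% CO2, pin 23 nL compound in DMSO, incubate at 37 C, read luminescence at 0, 8, 16, 24, 32, 40 h.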
For orientation: In qHTS, concentration-response curves come from the screen itself.

Assay [2] is described as follows: A CellTox Green Cytotoxicity Assay to monitor cytotoxicity in HEK293 cells - 32 hour (AID 1224881). Also: nearly all actives have a fitted effect of over 40% in size. A digest of the protocol: (§2)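 Real-time, in one plate: 600 HEK293 cells/well with dead-cell DNA dye, pinned compound after 5 h, 37 C incubation over 40 h; viable cells give no appreciable fluorescence.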
Assay [3] in a line: A CellTox Green Cytotoxicity Assay to monitor cytotoxicity in HepG2 cells - 0 hour (AID 1224882). Also: nearly all actives have a fitted effect of over 35% in size. A digest of the protocol: (§3)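 Cytotoxicity was tracked as dead-cell DNA fluorescence in HepG2 cells treated with test compounds at 37 C; each time-point value comes from one kinetic series spanning 0, 8, 16, 24, 32 and 40 h.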
Assay [4] in a line: A CellTox Green Cytotoxicity Assay to monitor cytotoxicity in HepG2 cells - 32 hour (AID 1224883). Also: nearly all actives have a fitted effect of over 50% in size. The procedure, abridged:
as §3

Assay [5] in a line: qHTS RealTime-Glo MT Cell Viability Assay in HEK293 cells - 24 hour (AID 1224886). Also: top concentration of the series differs between compounds; nearly all actives have a fitted effect of over 50% in size. A digest of the protocol: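 Reads taken at 0, 8, 16, 24, 32 and 40 h from the same wells. HEK293 cells (600/well) carried RealTime-Glo reagents from seeding, with compound added after a 5 h settle at 37 C.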
Assay [6] in a line: qHTS RealTime-Glo MT Cell Viability Assay in HEK293 cells - 8 hour (AID 1224887). Also: top concentration of the series differs between compounds; nearly all actives have a fitted effect of over 50% in size. The procedure, abridged: as §1
The nature of assay [7]: A CellTox Green Cytotoxicity Assay to monitor cytotoxicity in HEK293 cells - 16 hour (AID 1224888). Also: nearly all actives have a fitted effect of over 35% in size. A digest of the protocol:
as §2

The nature of assay [8]: qHTS RealTime-Glo MT Cell Viability Assay in HepG2 cells - 0 hour (AID 1224889). Also: nearly all actives have a fitted effect of over 50% in size. A digest of the protocol:
(§4)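 HepG2 suspension premixed with RealTime-Glo reagents is plated at 600 cells per well and left 5 h at 37 C/5% CO2. Compounds in DMSO then go in, and bioluminescence reflecting viable cell number is recorded over 40 h.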

Assay [9] is described as follows: A CellTox Green Cytotoxicity Assay to monitor cytotoxicity in HepG2 cells - 8 hour (AID 1224890). Also: nearly all actives have a fitted effect of over 45% in size. The procedure, abridged: as §3
Assay [10] can be described thus: qHTS assay to identify small molecule antagonists of the estrogen receptor alpha (ER-alpha) signaling pathway using the BG1 cell line in the presence of 0.1 nM 17-beta-estradiol - cell viability counter screen (AID 1259241). Also: nearly all actives have a fitted effect of over 40% in size. The procedure, abridged: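 Following 5 days in phenol red-free medium with charcoal-stripped serum, VM7Luc4E2 cells received test compounds alongside 0.1 nM 17beta-estradiol (final) at 37C for 22 hr. Live cells were then quantified via protease-substrate fluorescence.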

Assay [11] in a line: qHTS assay to identify small molecule antagonists of the androgen receptor (AR) signaling pathway using the MDA cell line in the presence of 0.5 nM R1881 - cell viability counter screen (AID 1259242). Also: nearly all actives have a fitted effect of over 45% in size. The procedure, abridged: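 Cells seeded at 3,000/well and allowed 5 hr at 37C, 0% CO2 before compound transfer and R1881 (0.5 nM final) addition; 16 hr later, live-cell protease fluorescence indicated cytotoxicity.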

Assay [12] in a line: qHTS assay to identify small molecule phospholipidosis (PLD) inducers (AID 1259344; active = well fitted curve in the direction sought with a large enough effect; an effect the other way counts as inactive or inconclusive). The procedure, abridged: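 After 4 h attachment on collagen I, HepG2 cells were dosed with compound alongside LipidTOX Red, kept 24 h at 37 C, fixed, and imaged for lamellar phospholipid pits.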
Assay [13] in a line: qHTS assay to identify small molecule HDAC inhibitors (AID 1259364). Also: potency is read from the fitted curve at half-maximal effect.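 Also: wild-type HCT-116 cells with endogenous class I/II HDAC activity; nearly all actives have a fitted effect of over 45% in size.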 As to activity change, negative = inhibition: top concentration of the series differs between compounds. A digest of the protocol:
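HCT-116 wt cells, 1,500/well, overnight attach. Compounds (DMSO) 2 h, 37 °C. HDAC-Glo I/II, 30 min RT. Luminescence.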

Assay [14] is described as follows: qHTS assay to identify small molecule HDAC inhibitors - cell viability counter screen (AID 1259365). A digest of the protocol:
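HCT-116 wild-type, overnight attachment; 2hr drug exposure, 37C; CellTiter-Glo luminescent ATP readout after 30min RT.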

A short description of assay [15]: qHTS assay to identify small molecule agonists of the sonic hedgehog signaling (Shh) pathway - cell viability counter screen (AID 1259366). Also: nearly all actives have a fitted effect of over 50% in size. The procedure, abridged:
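Compounds in DMSO were pin-transferred onto 3T3 Gli1-Luc cells that had settled 4hr; plates then stood 24hr at 37C and 5% CO2. One hour before the end, CellTiter-Fluor was added and fluorescence recorded.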

Assay [16] is described as follows: qHTS assay to identify small molecule antagonists of the sonic hedgehog signaling (Shh) pathway - cell viability counter screen (AID 1259367). Also: nearly all actives have a fitted effect of over 55% in size. A digest of the protocol: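 Conditioned medium drove Shh signaling in 3T3 Gli1-Luc cells exposed to compounds at 37C and 5% CO2. Viability was determined from CellTiter-Fluor fluorescence, with reagent incubated 1 hr after 23 hr of treatment.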

A short description of assay [17]: A CellTox Green Cytotoxicity Assay to monitor cytotoxicity in HEK293 cells - 8 hour (AID 1224884). Also: nearly all actives have a fitted effect of over 35% in size. A digest of the protocol: as §2
The target in assay [18] is Androgen receptor (Homo sapiens) (UniProt P10275). The assay is described as follows: qHTS assay to identify small molecule antagonists of the androgen receptor (AR) signaling pathway using the MDA cell line in the presence of 0.5 nM R1881 (AID 1259243). Also: nearly all actives have a fitted effect of over 50% in size. The procedure, abridged:
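Luminescence from an AR/GR-responsive MMTV-luciferase construct in MDA-kb2 breast carcinoma cells, read 30 min after ONE-Glo, following 16 hr co-treatment with compounds and 0.5 nM R1881.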

Assay [19] has as its target Estrogen receptor (Homo sapiens) (UniProt P03372). The assay is described as follows: qHTS assay to identify small molecule antagonists of the estrogen receptor alpha (ER-alpha) signaling pathway using the BG1 cell line in the presence of 0.1 nM 17-beta-estradiol (AID 1259244). Also: nearly all actives have a fitted effect of over 50% in size. A digest of the protocol:
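Luciferase signal from VM7Luc4E2 ERE-reporter cells, co-dosed with test compound and 0.1 nM final 17beta-estradiol for 22 h, read with ONE-Glo.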

The nature of assay [20]: qHTS RealTime-Glo MT Cell Viability Assay in HepG2 cells - 16 hour (AID 1224885). Also: nearly all actives have a fitted effect of over 50% in size. A digest of the protocol:
as §4

From PubChem BioAssay (Tox21) come the findings set out here.

SMILES strings stand for the structures. “And” between values parts separate entries of the source, which are not always exact repeats. Identical values can stand only once. Unmarked numbers belong to inactive results. Inconclusive results are not listed. The source made the active and inactive calls. Unless noted, calls follow the shape of the dose curve; as a rule, active = well fitted curve in the direction sought with a large enough effect in the repeat runs; inconclusive = weak or mixed curves; inactive = no such curve, though single readings can be large; an effect the other way counts as inactive or inconclusive.
% is scaled to controls: 0 for no effect and ±100 for the full control effect.

Chain of Estrogen receptor (Homo sapiens) (P03372 whole entry, looked up): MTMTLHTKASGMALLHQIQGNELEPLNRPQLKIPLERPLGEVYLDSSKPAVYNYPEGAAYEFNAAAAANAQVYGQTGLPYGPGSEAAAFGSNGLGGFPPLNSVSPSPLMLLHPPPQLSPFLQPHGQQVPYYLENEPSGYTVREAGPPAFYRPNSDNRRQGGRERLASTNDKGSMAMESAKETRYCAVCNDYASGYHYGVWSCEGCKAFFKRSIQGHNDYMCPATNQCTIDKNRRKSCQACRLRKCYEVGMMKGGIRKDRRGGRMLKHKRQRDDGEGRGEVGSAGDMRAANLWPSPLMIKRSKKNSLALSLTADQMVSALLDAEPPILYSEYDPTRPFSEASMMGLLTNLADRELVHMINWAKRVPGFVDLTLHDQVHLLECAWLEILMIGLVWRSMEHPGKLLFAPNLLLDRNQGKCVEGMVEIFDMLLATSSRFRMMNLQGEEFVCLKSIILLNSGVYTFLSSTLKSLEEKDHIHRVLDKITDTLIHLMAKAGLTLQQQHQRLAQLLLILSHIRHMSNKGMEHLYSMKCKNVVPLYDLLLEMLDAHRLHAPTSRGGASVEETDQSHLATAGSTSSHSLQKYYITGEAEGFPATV
Chain of Androgen receptor (Homo sapiens) (P10275 whole entry, looked up): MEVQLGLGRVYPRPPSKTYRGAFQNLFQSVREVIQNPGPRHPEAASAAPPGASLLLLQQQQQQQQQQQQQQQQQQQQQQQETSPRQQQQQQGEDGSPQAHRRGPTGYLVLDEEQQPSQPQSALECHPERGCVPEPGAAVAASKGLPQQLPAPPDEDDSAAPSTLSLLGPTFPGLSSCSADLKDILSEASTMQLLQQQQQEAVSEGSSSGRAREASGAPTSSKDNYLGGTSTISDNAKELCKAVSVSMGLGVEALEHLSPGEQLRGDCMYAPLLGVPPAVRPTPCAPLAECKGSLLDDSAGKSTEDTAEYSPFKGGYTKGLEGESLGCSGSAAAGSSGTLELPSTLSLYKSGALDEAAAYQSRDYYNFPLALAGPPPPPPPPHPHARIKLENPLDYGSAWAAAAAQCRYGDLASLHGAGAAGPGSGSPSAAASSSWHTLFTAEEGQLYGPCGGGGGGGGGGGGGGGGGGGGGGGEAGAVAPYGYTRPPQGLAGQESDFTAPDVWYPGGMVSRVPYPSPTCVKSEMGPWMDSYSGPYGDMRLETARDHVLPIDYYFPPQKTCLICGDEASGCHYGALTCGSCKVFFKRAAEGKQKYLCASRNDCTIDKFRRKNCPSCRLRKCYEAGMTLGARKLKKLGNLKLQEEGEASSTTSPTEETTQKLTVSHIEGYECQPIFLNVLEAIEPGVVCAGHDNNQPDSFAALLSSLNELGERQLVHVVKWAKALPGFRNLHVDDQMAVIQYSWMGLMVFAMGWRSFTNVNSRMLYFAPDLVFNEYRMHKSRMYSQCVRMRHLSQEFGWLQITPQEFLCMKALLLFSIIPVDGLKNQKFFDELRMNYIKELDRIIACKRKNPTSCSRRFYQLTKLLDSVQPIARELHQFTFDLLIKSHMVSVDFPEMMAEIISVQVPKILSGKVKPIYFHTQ

On to `COC(=O)[C@H]1[C@H]2C[C@@H]3c4[nH]c5cc(OC)ccc5c4CCN3C[C@H]2C[C@@H](OC(=O)COc2ccc(OC)cc2)[C@@H]1OC`, for which the compound was classed as inactive in [1], in assay [10], in assay [11], in assay [14] and in assay [16]. The Potency result in [2], in assay [3], in [4], in assay [5], in assay [6] and in assay [7] was “inactive” in each case. For the same compound, the Potency result in assay [8], in assay [9], in [12], in assay [13] and in [15] was “inactive” throughout.
As for `CCCCc1ccc2cccc(S(=O)(=O)O)c2c1`, the compound was called inactive in assay [1], in assay [10], in assay [11], in assay [19], in assay [14] and in assay [16]. Moreover, the Potency result in assay [2], in assay [3], in assay [17], in [5], in assay [6] and in assay [7] was “inactive” each time. For the same compound, the Potency result in [8], in assay [9], in [18], in assay [13] and in assay [15] was “inactive” throughout.
Take `C=C(C)C(=O)OCCC(C)OC(=O)C(=C)C` (stereo not drawn): the compound was called inactive in assay [1], in assay [20], in assay [10], in assay [11], in assay [19] and in assay [14]. In assay [16], the compound was called inactive. Besides, the Potency entry in assay [2], in [4], in assay [17], in assay [5], in [6] and in [7] was “inactive” throughout. The Potency entry in assay [8], in assay [9], in assay [13] and in assay [15] was “inactive” each time.
For the compound `COC(=O)CCCCCCCCC(=O)OC`, the call in assay [1], in [20], in [10], in assay [11], in [19] and in assay [14] was inactive. Moreover, the compound was called inactive in assay [16]. Further, the Potency result in [2], in assay [4], in assay [17], in assay [5], in [6] and in [7] was “inactive” throughout. Also, the Potency result in assay [8], in assay [9], in assay [13] and in [15] was “inactive” throughout.
For `COc1nc(C)nc(N)n1`, the compound was called inactive in [1], in assay [20], in assay [10], in assay [11], in assay [14] and in assay [16]. Further, the Potency entry in assay [2], in [4], in [17], in [5], in assay [6] and in [7] was “inactive” each time. The Potency entry in [8], in [9], in assay [13] and in assay [15] was “inactive” each time.
In the case of `Cn1ccc2cc3c(cc21)CCN3C(=O)Nc1cccnc1`, the activity change, negative = cytotoxicity was -0.254% [at 15.8 µM] in assay [1]; -8.85% [at 15.8 µM] in assay [5]; -3.76% [at 15.8 µM] in [6]; -0.377% [at 15.8 µM] in assay [8]; -4.26% [at 19 µM] in [10]; -0.0806% [at 19 µM] in assay [14]. Moreover, the cytotoxicity increase in assay [2] is 1.72% [at 15.8 µM]; in assay [4] it was -9.84% [at 15.8 µM]; in [17] it was -5.84% [at 15.8 µM]; in [9], -6.36% [at 15.8 µM]. The activity change, negative = cytotoxic in assay [20] is -4.07% [at 15.8 µM]. Besides, the activity change in assay [7] was -2.95% [at 15.8 µM, active compounds read high]. Moreover, the viability change, negative = cytotoxic in [11] was -1.94% [at 19 µM]; in [15], 4.12% [at 19 µM]; in assay [16], 4.69% [at 19 µM]. The activity change, negative = inhibition in assay [19] is 76.4% [at 19 µM]. Besides, the Potency result in assay [12] is “inactive”. Also, in assay [13], the Potency is 11.6 µM (active).
On to `Cc1nccn1CC1CCc2c(c3ccccc3n2C)C1=O` (stereo not drawn), for which the compound was classed as inactive in assay [1], in [10], in assay [11], in assay [19], in assay [14] and in assay [16]. Besides, the Potency result in [2], in [3], in assay [4], in [17], in assay [6] and in [7] was “inactive” each time. Moreover, the Potency result in assay [8], in assay [9], in [13] and in [15] was “inactive” throughout. Further, the PLD induction in [12] was -0.746% [at 7.66 µM] and -2.67% [at 3.15 µM].
On to `CC1(C)SC(C)(C)SC(C)(C)S1`, for which the result in assay [1], in [20], in assay [10], in assay [11], in assay [19] and in assay [14] was inactive. Further, the result in [16] was inactive. Besides, the Potency result in assay [2], in assay [3], in assay [17], in assay [6], in assay [7] and in assay [8] was “inactive” each time. In addition, the Potency result in [18] and in [13] was “inactive” each time.
